Unmarked numbers belong to inactive results. Inconclusive results are not listed. Active and inactive are the calls of the source. Unless noted, calls come from the whole dose curve; as a rule, active = well fitted curve in either direction with a large enough effect (not every such curve was filed as active); inconclusive = small, poorly fitted or top-dose-only effect, or another doubt; inactive = flat fitted curve, though single readings scatter.
Key:
[1] = AP1 Signaling Pathway (AID 357); details: ME-180 AP-1-bla reporter, EGF-induced, beta-lactamase ratio, 5 h; at 17.2 µM (top of the series) unless noted; note: % is set by controls: 0 for no effect and ±100 for the full control effect
Summary of the method: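 ME-180 cells with beta-lactamase reporter under AP-1 response element, stimulated with EC50 EGF; compounds tested in titration series, 5 h at 37 °C. CCF4 substrate added 2.5 h at room temperature; 460/530 nm emission ratio gave %activity and AC50.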

[2] = NFAT Signaling Pathway (AID 444); details: Jurkat NFAT-bla M1, carbachol, beta-lactamase ratio, 5 h; at 17.2 µM (top of the series) unless noted;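 note: carbachol stimulus at about its EC50 of 1 µM final; % is set by controls: 0 for no effect and ±100 for the full control effect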
Summary of the method: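 Read-out: CCF4 FRET ratio (460 nm/530 nm) after 1 h RT dye loading, used for %activity and AC50 from titration series. Cells: Jurkat NFAT-β-lactamase/M1 line, treated with compound plus 1 uM carbachol for 5 h, 37 °C.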

[3] = Stat Signaling Pathway (AID 446); details: ME-180 SIE beta-lactamase reporter, IL-6 stimulated, 5 h; at 17.2 µM (top of the series) unless noted;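 note: ME-180 cervical cancer cells given 40 pM IL-6 alongside compound; SIE-controlled beta-lactamase reporter measured as 460/530 nm FRET emission ratio; % is set by controls: 0 for no effect and ±100 for the full control effect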
Summary of the method: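 ME-180 SIE-bla cells; overnight plating; cpd + IL-6 40 pM, 5 h, 37 C; LiveBLAzer 2.5 h RT; 460/530 nm emission ratio. Normalized to 300 pM IL-6 and 125 nM JAK inhibitor controls.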

[4] = biological target: Glucocorticoid receptor (Homo sapiens) (UniProt P04150); experiment: GR-GFP Redistribution (AID 450;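 active = compounds whose dose series gives a full or clear partial fitted curve of increased nuclear translocation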; note: potency is the fitted concentration of half-maximal effect)
Sequence of Glucocorticoid receptor (Homo sapiens) (P04150 whole entry, looked up): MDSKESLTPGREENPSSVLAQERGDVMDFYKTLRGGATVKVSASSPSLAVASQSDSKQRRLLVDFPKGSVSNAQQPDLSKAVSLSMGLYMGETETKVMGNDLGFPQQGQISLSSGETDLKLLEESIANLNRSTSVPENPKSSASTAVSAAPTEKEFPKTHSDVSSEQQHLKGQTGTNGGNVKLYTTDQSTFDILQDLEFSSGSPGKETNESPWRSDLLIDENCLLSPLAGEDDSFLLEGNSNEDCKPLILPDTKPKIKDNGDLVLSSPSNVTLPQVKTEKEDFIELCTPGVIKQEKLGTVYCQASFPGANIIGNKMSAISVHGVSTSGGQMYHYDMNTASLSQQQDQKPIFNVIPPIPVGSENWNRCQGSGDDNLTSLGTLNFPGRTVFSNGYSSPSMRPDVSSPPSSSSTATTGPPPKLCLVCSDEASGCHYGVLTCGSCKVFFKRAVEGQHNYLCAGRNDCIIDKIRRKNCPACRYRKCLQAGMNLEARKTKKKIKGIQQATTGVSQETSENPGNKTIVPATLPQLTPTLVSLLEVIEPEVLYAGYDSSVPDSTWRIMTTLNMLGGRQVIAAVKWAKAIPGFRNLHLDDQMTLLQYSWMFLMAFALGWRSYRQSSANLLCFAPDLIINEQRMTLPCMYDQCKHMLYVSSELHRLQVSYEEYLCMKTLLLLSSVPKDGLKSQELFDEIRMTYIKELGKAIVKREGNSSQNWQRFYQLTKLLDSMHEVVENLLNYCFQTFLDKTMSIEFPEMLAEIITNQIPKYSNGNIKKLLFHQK

[5] = qHTS Assay for Identification of Small Molecule Agonists for Hypoxia Response Element Signaling Pathway (AID 914; active = well fitted activation curve with a large enough effect in the signal ratio, with a control signal flat, not every such curve was filed as active; the % refers to the signal ratio; note: potency is the fitted concentration of half-maximal effect; for activation: % of control where 0% means no effect); details: ME-180 (cervical carcinoma) HRE-bla reporter, beta-lactamase ratio, CoCl2, 17 h; activation: active compounds read high
Summary of the method: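 A beta-lactamase reporter under hypoxia response element control in ME-180 cells served as the system. Compound titrations plus EC50 CoCl2 ran 17 h at 37 degrees Celsius; AC50 values were fitted from %Activity.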

[6] = biological target: Mitogen-activated protein kinase 10 (Mus musculus) (UniProt Q61831); experiment: JNK3 AlphaScreen Assay (AID 530);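 note: kinase came from lysate of stimulated human HepG2 cells; signal reports phosphorylation of biotinylated GST-cJun 1-79 at Ser73 with 10 µM ATP; % is set by controls: 0 for no effect and ±100 for the full control effect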
Summary of the method: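 Room-temperature AlphaScreen kinase assay; pre-activated HepG2 lysate as JNK3 source, biotin-GST-cJun(1-79) substrate, 10 uM ATP, compound 15 min preincubation.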

[7] = biological target: 3',5'-cyclic-AMP phosphodiesterase 4B (Homo sapiens) (UniProt Q07343); experiment: qHTS Assay for Inhibitors of PDE-IV (AID 607; active = well fitted activation curve with a large enough effect in the main read-out, with a control signal flat, not every such curve was filed as active; note: % of control where 0% means no effect)
Sequence of 3',5'-cyclic-AMP phosphodiesterase 4B (Homo sapiens) (Q07343 whole entry, looked up): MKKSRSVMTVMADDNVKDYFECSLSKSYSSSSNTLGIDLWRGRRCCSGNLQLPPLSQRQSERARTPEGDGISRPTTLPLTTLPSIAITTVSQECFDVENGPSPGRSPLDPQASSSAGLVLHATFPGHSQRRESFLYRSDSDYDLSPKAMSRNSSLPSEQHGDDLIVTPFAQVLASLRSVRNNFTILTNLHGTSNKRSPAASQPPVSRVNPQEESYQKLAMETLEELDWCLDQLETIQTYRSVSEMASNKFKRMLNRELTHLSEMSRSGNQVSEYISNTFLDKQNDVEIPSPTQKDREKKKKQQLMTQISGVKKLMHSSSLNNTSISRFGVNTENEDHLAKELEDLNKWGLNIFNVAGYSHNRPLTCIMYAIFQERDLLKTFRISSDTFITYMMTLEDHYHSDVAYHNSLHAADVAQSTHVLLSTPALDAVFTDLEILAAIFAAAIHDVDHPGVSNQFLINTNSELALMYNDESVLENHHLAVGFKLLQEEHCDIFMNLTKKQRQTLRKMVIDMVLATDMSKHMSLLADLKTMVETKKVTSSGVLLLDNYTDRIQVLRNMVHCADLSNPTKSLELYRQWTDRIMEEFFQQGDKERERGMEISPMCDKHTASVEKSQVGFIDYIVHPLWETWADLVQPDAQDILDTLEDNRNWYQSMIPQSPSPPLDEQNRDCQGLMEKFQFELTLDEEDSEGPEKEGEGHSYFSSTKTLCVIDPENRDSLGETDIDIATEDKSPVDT
Summary of the method: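 ACTOne HEK293 cells carry a modified cAMP-gated CNG channel and express endogenous PDE4; plated 1000 cells/well, compounds up to 22.9 uM final. Membrane-potential dye fluorescence (ex 535/em 590) was read; parental cells received 10 uM forskolin + 100 uM RO 20-1724.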

[8] = biological target: Ubiquitin carboxyl-terminal hydrolase 1 (Homo sapiens) (UniProt O94782); experiment: Inhibitors of USP1/UAF1: Pilot qHTS (AID 504865; active = well fitted inhibition curve with a large enough effect;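 note: rhodamine fluorescence freed from ubiquitin-rhodamine substrate followed over time; top concentration of the series differs between compounds; % is set by controls: 0 for no effect and ±100 for the full control effect; nearly all actives have a fitted effect of over 35% in size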)
Sequence of Ubiquitin carboxyl-terminal hydrolase 1 (Homo sapiens) (O94782 whole entry, looked up): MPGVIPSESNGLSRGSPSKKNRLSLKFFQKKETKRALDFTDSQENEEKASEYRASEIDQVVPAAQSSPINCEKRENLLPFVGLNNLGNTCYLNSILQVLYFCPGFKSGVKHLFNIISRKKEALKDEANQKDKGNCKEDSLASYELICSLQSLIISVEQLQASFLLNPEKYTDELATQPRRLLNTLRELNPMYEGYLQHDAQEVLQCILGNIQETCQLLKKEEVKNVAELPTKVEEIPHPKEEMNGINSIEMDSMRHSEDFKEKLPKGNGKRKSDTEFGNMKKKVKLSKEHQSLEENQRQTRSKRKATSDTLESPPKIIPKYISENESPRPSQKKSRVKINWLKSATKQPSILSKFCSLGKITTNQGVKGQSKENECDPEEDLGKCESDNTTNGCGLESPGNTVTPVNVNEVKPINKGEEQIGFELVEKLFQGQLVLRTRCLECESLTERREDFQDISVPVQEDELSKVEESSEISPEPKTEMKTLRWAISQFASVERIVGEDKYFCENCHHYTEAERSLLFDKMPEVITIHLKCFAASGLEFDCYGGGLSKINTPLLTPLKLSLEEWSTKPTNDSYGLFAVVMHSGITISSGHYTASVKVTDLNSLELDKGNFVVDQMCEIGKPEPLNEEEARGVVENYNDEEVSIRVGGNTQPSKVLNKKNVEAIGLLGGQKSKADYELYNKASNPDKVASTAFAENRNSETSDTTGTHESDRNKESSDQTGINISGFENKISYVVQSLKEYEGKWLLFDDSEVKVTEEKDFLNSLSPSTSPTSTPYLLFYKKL
Summary of the method: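 Kinetic fluorescence assay: 1nM USP1/UAF1, 15 min compound preincubation, then 150nM Ub-Rho; 480/540 nm.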

Question: With `CCOc1ccc(C2C(C#N)=C(N)SC(N)=C2C#N)cc1OC` as the compound, how does the activity change, negative = inhibition [1] read?
Answer: 0.186%

Question: And the activity change, negative = inhibition [2]?
Answer: 10.8%

Question: And the activity, negative = inhibition [3]?
Answer: -5.25%

Question: What about the Potency [4] of the same compound?
Answer: > 20.6 µM

Question: And the activation [5]?
Answer: -15.3%

Question: For `CC(C)OCCCNc1ncnc2c1cnn2-c1ccccc1`, which activity change, negative = inhibition [1] is on record?
Answer: -19.6%

Question: And the activity change, negative = inhibition [2]?
Answer: 12.4%

Question: And the activity, negative = inhibition [3]?
Answer: -0.244%

Question: And the Potency [4]?
Answer: > 20.6 µM

Question: What about the activation [5] of the same compound?
Answer: -23.4%

Question: Which activity change, negative = inhibition [1] does the source give for `CCOc1cccc(N2C(=O)CC(N(CCc3ccc(OC)c(OC)c3)C(=O)CC)C2=O)c1` (stereo not given) here?
Answer: -28.7%

Question: What about the activity change, negative = inhibition [2] of the same compound?
Answer: 0.637%

Question: What about the activity, negative = inhibition [3] of the same compound?
Answer: 3.67%

Question: What about the Potency [4] of the same compound?
Answer: > 20.6 µM

Question: What about the activation [5] of the same compound?
Answer: 11%

Question: With `COC(=O)C(NC(C)=O)(Nc1nc2c(s1)CCCC2)C(F)(F)F` (stereo not given) as the compound, how does the activity change, negative = inhibition [1] read?
Answer: 1.18%

Question: And the activity change, negative = inhibition [2]?
Answer: -2.64%

Question: What about the activity, negative = inhibition [3] of the same compound?
Answer: -8.22%

Question: And the Potency [4]?
Answer: > 20.6 µM

Question: What about the activation [5] of the same compound?
Answer: -17%

Question: With `COc1cc(NC(=O)NC(C)(C(F)(F)F)C(F)(F)F)cc(OC)c1OC` as the compound, how does the activity change, negative = inhibition [1] read?
Answer: -9.62%

Question: What about the activity change, negative = inhibition [2] of the same compound?
Answer: 19.4%

Question: And the activity, negative = inhibition [3]?
Answer: -4.15%

Question: What about the Potency [4] of the same compound?
Answer: > 20.6 µM

Question: What about the activation [5] of the same compound?
Answer: -29.2%

Question: Which results are given for `O=C1CSC(=Nc2ccc(O)cc2)N1c1ccc(O)cc1`?
Answer: activity change, negative = inhibition [1]: 24.5%; activity change, negative = inhibition [2]: -9.67%; activity, negative = inhibition [3]: 13.7%; Potency [4]: > 20.6 µM; activation [5]: -9.31%

Question: For `CSc1nc(C)c2c(c1C#N)CCCC2`, which activity change, negative = inhibition [1] is on record?
Answer: -16.1%

Question: What about the activity change, negative = inhibition [2] of the same compound?
Answer: -18.1%

Question: What about the activity, negative = inhibition [3] of the same compound?
Answer: 16.1%

Question: And the Potency [4]?
Answer: > 20.6 µM

Question: What about the activation [5] of the same compound?
Answer: -4.49%

Question: For `C=CCn1c(N)c(C(=O)OC(C)(C)C)c2nc3ccccc3nc21`, which activity change, negative = inhibition [1] is on record?
Answer: -16.9%

Question: And the activity change, negative = inhibition [2]?
Answer: 3.64%

Question: What about the activity, negative = inhibition [3] of the same compound?
Answer: -6.1%

Question: And the Potency [4]?
Answer: > 20.6 µM

Question: What about the Potency [5] of the same compound?
Answer: 10 µM (active)

Question: For `CCN1CCCC1Cn1cnc2c([nH]c3ccc(C)cc32)c1=O` (stereo not given), which activity change, negative = inhibition [1] is on record?
Answer: -6.04%

Question: And the activity change, negative = inhibition [2]?
Answer: 8.74%

Question: And the activity, negative = inhibition [3]?
Answer: 3.87%

Question: And the Potency [4]?
Answer: > 20.6 µM

Question: What about the activation [5] of the same compound?
Answer: 9.56%

Question: Which results are given for `O=c1c2ccccc2ncn1Cc1ccco1`?
Answer: activity change, negative = inhibition [1]: 14.1%; activity change, negative = inhibition [2]: -4.44%; activity, negative = inhibition [3]: 2.8%; Potency [4]: > 20.6 µM; activation [5]: 2.2%

Question: What does the source list for `O=C(NC[C@@H]1CCCCN1)c1cc(OCC(F)(F)F)ccc1OCC(F)(F)F`?
Answer: activity change, negative = inhibition [1]: -1.96%; activity change, negative = inhibition [2]: -7.71%; activity, negative = inhibition [3]: 4.72%; Potency [6]: inactive; Potency [7]: inactive; Potency [8]: inactive

Question: With `Cc1ccc2[nH]c(CCN(C)C)c(CC#N)c2c1` as the compound, how does the activity change, negative = inhibition [1] read?
Answer: 12.9%

Question: What about the activity change, negative = inhibition [2] of the same compound?
Answer: 8.6%

Question: What about the Potency [4] of the same compound?
Answer: > 20.6 µM

Question: For `Cc1cc(C)nc(N(C#N)CN2C(=O)c3ccccc3C2=O)n1`, which activity change, negative = inhibition [1] is on record?
Answer: 2.24%

Question: What about the activity change, negative = inhibition [2] of the same compound?
Answer: -1.49%

Question: What about the activity, negative = inhibition [3] of the same compound?
Answer: 0.344%

Question: What about the activation [5] of the same compound?
Answer: 12.2%

Question: For `CCC(CC)C1C(C#N)=C(N)Oc2n[nH]c(C)c21` (stereo not given), which activity change, negative = inhibition [1] is on record?
Answer: -22.7%

Question: And the activity change, negative = inhibition [2]?
Answer: -13.2%

Question: What about the Potency [4] of the same compound?
Answer: > 20.6 µM

Question: For `c1ccc2c(c1)[nH]c1c(N3CCC4(CC3)OCCO4)ncnc12`, which activity change, negative = inhibition [1] is on record?
Answer: -1.63%

Question: And the activity change, negative = inhibition [2]?
Answer: 7.49%

Question: What about the Potency [4] of the same compound?
Answer: > 20.6 µM

Question: Which activity change, negative = inhibition [1] does the source give for `CCOC(=O)c1[nH]c2cc3c(cc2c1NC(=O)CN1CCc2ccccc2C1)OCO3` here?
Answer: -23.5%

Question: And the activity change, negative = inhibition [2]?
Answer: -10.9%

Question: And the Potency [4]?
Answer: > 20.6 µM

Question: With `ClC(Br)=C(n1cnc2ccccc21)n1cnc2ccccc21` as the compound, how does the activity change, negative = inhibition [1] read?
Answer: -25.5%

Question: And the activity change, negative = inhibition [2]?
Answer: -11.4%

Question: What about the Potency [4] of the same compound?
Answer: > 20.6 µM

Question: What does the source list for `O=C1c2ccccc2C(=O)N1CCN1CCc2ccccc21`?
Answer: activity change, negative = inhibition [1]: -29%; activity change, negative = inhibition [2]: 1.23%; Potency [4]: > 20.6 µM

Question: With `COc1ccc(Cn2ccnc2)cc1Br` as the compound, how does the activity change, negative = inhibition [1] read?
Answer: 4.25%

Question: What about the activity change, negative = inhibition [2] of the same compound?
Answer: -14%

Question: And the Potency [4]?
Answer: > 20.6 µM

Question: Which activity change, negative = inhibition [1] does the source give for `CC(C)COC(=O)CCNc1n[nH]c(=O)[nH]c1=O` here?
Answer: 12.9%

Question: What about the activity change, negative = inhibition [2] of the same compound?
Answer: 4.96%

Question: What about the activity, negative = inhibition [3] of the same compound?
Answer: 1.49%

Question: What about the activation [5] of the same compound?
Answer: -10.2%

Question: For `CCc1ccc2c(c1)C(C)=CC(C)(C)N2`, which activity change, negative = inhibition [1] is on record?
Answer: 1.34%

Question: And the activity change, negative = inhibition [2]?
Answer: 7.21%

Question: And the Potency [4]?
Answer: > 20.6 µM

Question: For `Nc1nnnn1N=C1CCCCC1`, which activity change, negative = inhibition [1] is on record?
Answer: -7.36%

Question: And the activity change, negative = inhibition [2]?
Answer: 0.933%

Question: And the Potency [4]?
Answer: > 20.6 µM

Question: Which activity change, negative = inhibition [1] does the source give for `N#Cc1c2c(c(-c3ccccc3)[nH]c1=O)CCCC2` here?
Answer: 5.23%

Question: What about the activity change, negative = inhibition [2] of the same compound?
Answer: 10.7%

Question: What about the Potency [4] of the same compound?
Answer: > 20.6 µM

Question: For `COc1cc2nc(-c3ccccc3)nc(N3CCCC3)c2cc1OC`, which activity change, negative = inhibition [1] is on record?
Answer: 24.5%

Question: And the activity change, negative = inhibition [2]?
Answer: -11.3%

Question: And the Potency [4]?
Answer: > 20.6 µM

Question: What does the source list for `COc1cc2c(cc1OC)C1(CCCC1)C(N)=C2C#N`?
Answer: activity change, negative = inhibition [1]: -17.7%; activity change, negative = inhibition [2]: -1.71%; Potency [4]: > 20.6 µM
